These results are taken from PubChem BioAssay.

Structures are written as SMILES. Unmarked numbers belong to inactive results. Active and inactive are the calls of the source. Cut-off read from the data, not from the text of the source, unless noted: active = inhibition above about 30%; inactive = the rest.

Broadly, the inhibition is the relative decrease from the control value, in per cent.

The target of assay [1] is Nuclear receptor coactivator 3 (Homo sapiens) (UniProt Q9Y6Q9). Description: SRC3 coactivator transcriptional activity inhibitors, confirmation, cell-based, luminescence, quadruplicate (AID 588792;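 active = mean inhibition over 43.08%, the solvent-only control mean plus 3 SD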;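 note: 0% = DMSO treated cells and 100% = gossypol at 36 µM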). Particulars: HEK293 GAL4-SRC3 luciferase reporter, at 3.6 µM, hits give high values.
The test system of assay [2] is transactivating tegument protein VP16 (Human herpesvirus 1), Gal4-VP16 luciferase reporter. As to the kind of experiment: VP16 transactivation inhibitors, counter-screen for SRC3 inhibitor project, cell-based, luminescence, high throughput (AID 588794). The following applies: mammalian cells, VP16-driven luciferase reporter luminescence; at 3.6 µM; hits give high values. In general terms: Counterscreens check selectivity or assay interference.

Assay [3] deals with Nuclear receptor coactivator 1 (Homo sapiens) (UniProt Q15788). Description: SRC1 coactivator transcriptional activity inhibitors, confirmation, cell-based, luminescence, quadruplicate (AID 588820;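 active = mean inhibition above 46.68%, the untreated control wells mean plus 3 SD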;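 note: 0% = DMSO wells and 100% = gossypol 36 µM treated wells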). Particulars: HEK293 GAL4-SRC1 luciferase reporter, at 3.6 µM, hits give high values. (Reporter assays use an easily measured gene product as a stand-in for the process of interest.)
The nature of assay [4]: VP16 transactivation inhibitors, counter-screen for SRC1 inhibitor project, cell-based, luminescence, high throughput (AID 588824; in the data active = inhibition above about 25%). The following applies: cell-based VP16 transactivation luciferase luminescence; at 3.6 µM; hits give high values.

Sequence of Nuclear receptor coactivator 1 (Homo sapiens) (Q15788 whole entry, looked up, the tested form may be a part): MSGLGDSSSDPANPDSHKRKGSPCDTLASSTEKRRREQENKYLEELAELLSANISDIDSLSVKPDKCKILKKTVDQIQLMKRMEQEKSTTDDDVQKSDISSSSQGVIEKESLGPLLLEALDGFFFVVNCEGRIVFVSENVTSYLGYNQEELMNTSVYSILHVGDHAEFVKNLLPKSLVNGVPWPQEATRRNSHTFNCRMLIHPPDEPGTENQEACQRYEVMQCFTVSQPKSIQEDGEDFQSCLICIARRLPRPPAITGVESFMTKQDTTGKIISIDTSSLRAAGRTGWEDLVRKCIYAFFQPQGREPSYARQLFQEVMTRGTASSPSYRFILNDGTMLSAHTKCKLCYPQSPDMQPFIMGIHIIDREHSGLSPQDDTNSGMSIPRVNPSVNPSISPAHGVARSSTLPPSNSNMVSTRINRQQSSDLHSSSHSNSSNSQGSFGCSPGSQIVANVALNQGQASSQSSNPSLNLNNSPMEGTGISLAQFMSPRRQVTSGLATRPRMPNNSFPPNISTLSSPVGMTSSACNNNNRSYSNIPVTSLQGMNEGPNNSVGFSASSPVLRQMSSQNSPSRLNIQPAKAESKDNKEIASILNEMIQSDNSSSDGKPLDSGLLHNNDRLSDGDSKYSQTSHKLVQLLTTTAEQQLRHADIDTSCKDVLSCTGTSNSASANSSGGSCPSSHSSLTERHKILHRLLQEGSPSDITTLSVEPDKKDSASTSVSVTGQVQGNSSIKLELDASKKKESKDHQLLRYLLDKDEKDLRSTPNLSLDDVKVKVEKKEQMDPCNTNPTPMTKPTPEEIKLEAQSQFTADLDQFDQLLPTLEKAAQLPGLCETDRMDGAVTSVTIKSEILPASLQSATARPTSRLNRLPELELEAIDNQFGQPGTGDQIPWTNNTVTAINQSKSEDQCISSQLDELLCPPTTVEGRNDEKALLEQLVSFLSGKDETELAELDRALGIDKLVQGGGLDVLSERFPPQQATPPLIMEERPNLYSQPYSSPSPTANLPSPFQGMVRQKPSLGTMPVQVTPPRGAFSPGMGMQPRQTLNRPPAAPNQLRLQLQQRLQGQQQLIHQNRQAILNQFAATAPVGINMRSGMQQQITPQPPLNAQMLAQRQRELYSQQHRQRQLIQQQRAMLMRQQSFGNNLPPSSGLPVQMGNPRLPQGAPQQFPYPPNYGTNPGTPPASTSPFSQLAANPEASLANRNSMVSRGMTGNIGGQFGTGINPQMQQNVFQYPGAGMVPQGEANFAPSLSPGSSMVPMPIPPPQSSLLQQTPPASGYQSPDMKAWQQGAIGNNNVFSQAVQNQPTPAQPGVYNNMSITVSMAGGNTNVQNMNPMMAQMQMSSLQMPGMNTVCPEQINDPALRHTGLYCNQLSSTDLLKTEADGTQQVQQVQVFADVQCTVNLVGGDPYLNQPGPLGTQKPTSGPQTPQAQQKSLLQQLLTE
Sequence of Nuclear receptor coactivator 3 (Homo sapiens) (Q9Y6Q9 whole entry, looked up, the tested form may be a part): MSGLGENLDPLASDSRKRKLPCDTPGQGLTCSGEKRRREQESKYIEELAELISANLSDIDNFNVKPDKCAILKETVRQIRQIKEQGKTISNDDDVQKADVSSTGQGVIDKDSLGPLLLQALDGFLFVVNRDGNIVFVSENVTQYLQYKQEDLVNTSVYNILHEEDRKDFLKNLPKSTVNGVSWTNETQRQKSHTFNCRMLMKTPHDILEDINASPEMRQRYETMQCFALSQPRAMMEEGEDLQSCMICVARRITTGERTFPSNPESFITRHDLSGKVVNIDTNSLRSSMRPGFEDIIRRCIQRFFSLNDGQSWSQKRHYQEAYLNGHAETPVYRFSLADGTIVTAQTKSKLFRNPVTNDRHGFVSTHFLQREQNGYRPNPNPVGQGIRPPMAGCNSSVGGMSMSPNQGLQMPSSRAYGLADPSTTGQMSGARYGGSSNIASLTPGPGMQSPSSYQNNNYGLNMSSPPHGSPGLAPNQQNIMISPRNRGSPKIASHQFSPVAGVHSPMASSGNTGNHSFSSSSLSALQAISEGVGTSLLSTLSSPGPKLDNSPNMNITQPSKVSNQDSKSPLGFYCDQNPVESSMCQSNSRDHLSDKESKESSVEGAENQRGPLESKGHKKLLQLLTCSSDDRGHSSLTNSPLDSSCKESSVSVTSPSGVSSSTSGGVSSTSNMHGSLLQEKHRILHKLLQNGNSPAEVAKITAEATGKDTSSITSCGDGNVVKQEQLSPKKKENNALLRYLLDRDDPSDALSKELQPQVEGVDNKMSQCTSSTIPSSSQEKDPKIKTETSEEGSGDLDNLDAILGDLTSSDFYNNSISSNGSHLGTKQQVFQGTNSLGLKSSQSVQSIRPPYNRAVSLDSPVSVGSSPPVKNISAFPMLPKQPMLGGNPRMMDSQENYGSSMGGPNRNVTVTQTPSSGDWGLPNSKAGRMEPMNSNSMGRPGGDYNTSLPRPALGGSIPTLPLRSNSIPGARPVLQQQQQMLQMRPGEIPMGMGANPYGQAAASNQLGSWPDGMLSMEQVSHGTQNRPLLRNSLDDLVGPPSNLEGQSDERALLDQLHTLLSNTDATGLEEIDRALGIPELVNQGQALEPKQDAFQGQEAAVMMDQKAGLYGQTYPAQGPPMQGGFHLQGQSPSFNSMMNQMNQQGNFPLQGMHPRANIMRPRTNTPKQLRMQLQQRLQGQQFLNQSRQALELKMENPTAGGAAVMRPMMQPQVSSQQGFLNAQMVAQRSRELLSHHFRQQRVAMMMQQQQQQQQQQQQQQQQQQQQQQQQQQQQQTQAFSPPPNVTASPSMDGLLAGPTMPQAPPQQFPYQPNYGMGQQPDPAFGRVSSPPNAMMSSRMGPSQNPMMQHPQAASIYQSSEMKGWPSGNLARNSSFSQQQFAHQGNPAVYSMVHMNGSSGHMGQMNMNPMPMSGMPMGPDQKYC

`Cc1ccc(-c2nnn(CC(=O)N(Cc3cccs3)C(C(=O)NC3CCCC3)c3ccncc3)n2)cc1` (stereo not given): the inhibition in assay [1] is 58.2% (active); in assay [2], 35.2% (active); in assay [3] it was 48.4% (active); in assay [4], 34.1% (active).
On the same counts, the results for `O=C(N/N=C/c1ccccc1O)c1cccc(C(F)(F)F)c1` are 57.9% (active), 43.2% (active), 65.9% (active) and 48.8% (active).
On the same counts, the results for `O=C(N/N=C\c1c(O)ccc2ccccc12)c1cncc(Br)c1` are 83% (active), 84% (active), 77.7% (active) and 80.5% (active).
Regarding `Cn1c(=O)c2c(nc(Oc3ccc4ccccc4c3)n2C)n(C)c1=O`, the inhibition in assay [1] is 47.5% (active); in assay [2], 39.4% (active); in assay [3], 53.3% (active); in assay [4], 34.7% (active).
For `Cc1cc(/C=C2/C(=O)NN(c3ccccc3)C2=O)c(C)n1-c1ccc(O)cc1`, the inhibition is -13.6% in assay [1], -41.7% in assay [2], -66% in assay [3] and -74.4% in assay [4].
On the same counts, the results for `COC1C(CO)OC(n2c3c(Cl)cccc3c3c4c(c5c6cccc(Cl)c6[nH]c5c32)C(=O)NC4=O)C(O)C1O` (stereo not given) are 68.3% (active), 49.2% (active), 23.4% and 42.6% (active).
`CC1CCN(c2nc3ccc(C(=O)O)cc3s2)CC1`: the inhibition was 10.7% in assay [1], -7.13% in assay [2], -48.3% in assay [3] and -1.81% in assay [4].
Regarding `COc1ccc(C(=O)Cn2c(C(C)=O)nc3ccccc32)cc1`, the inhibition in assay [1] was -0.47%; in assay [2], -3.82%; in assay [3], -13.6%; in assay [4], -8.2%.
On to `COc1ccc(-c2ncncc2-c2ccccc2)c(O)c1`, for which the inhibition in assay [1] is 27%; in assay [2], 17.1%; in assay [3], 35%; in assay [4], 14.7%.
Consider `CCN(CC)c1ccc(/C=N/NC(=O)CCC(=O)NCc2ccccc2)c(O)c1`, for which the inhibition in assay [1] is 22.7%; in assay [2] it was 21.6%; in assay [3], 12.5%; in assay [4] it was 28.9% (active).
Regarding `CN(C)CCCN1C(=O)c2cccc3c([N+](=O)[O-])ccc(c23)C1=O`, the inhibition in assay [1] was 17.8%; in assay [2], 5.35%; in assay [3], -9.62%; in assay [4] it was 0.85%.
On the same counts, the results for `O=C(CCSc1nc2ccccc2s1)N/N=C/c1c(O)ccc2ccccc12` are 20.2%, 23.7%, 36% and 32% (active).
For `C/C(=N\Nc1ccc2nncn2n1)c1ccccn1`, the inhibition was 70.3% (active) in assay [1], 65.5% (active) in assay [2], 62% (active) in assay [3] and 56.6% (active) in assay [4].
For `NC(=O)N=Nc1c2[nH]c3ccccc3nc-2c2ccccc12`, the inhibition is -8.03% in assay [1], 45% (active) in assay [2], -11.8% in assay [3] and 48.8% (active) in assay [4].
Turning to `Cc1ccc(S(=O)(=O)N2CCOCC2)cc1NC(=O)CN1CCN(c2ccc(O)cc2)CC1`, the inhibition is 12.4% in assay [1], -1.58% in assay [2], -6.12% in assay [3] and 11.1% in assay [4].
On the same counts, the results for `Cc1ccccc1-c1cc(C(=O)Nc2sc(C(=O)OC(C)C)c(C)c2C#N)c2ccccc2n1` are 31.8%, 50.9% (active), 37.2% and 40.9% (active).
Regarding `Cn1c2c(c(=O)n(C)c1=O)C(C(F)(F)F)(C(F)(F)F)N=C(C1CCCCC1)N2`, the inhibition in assay [1] is 11.5%; in assay [2], 20.6%; in assay [3] it was 10.2%; in assay [4], 12.8%.
For `COCC(C)n1c(C)cc(C(=O)COC(=O)c2cc(=O)[nH]c3ccccc23)c1C` (stereo not given), the inhibition is 1.93% in assay [1], -15.5% in assay [2], -34.1% in assay [3] and -32.1% in assay [4].
Consider `Cc1sc(NC(=O)Cc2ccc3c(c2)OCO3)nc1-c1ccc2c(c1)CCN2C(=O)c1ccc(F)cc1`, for which the inhibition in assay [1] was 13.6%; in assay [2] it was 30.3% (active); in assay [3], 17.3%; in assay [4] it was 25.9% (active).
Turning to `O=C(NC(=S)/C(=C1\CCCCCN1)[N+](=O)[O-])c1ccccc1`, the inhibition was 32.1% in assay [1], 9.73% in assay [2], -25.3% in assay [3] and -33% in assay [4].
On the same counts, the results for `c1ccc(CNc2c3ccccc3nc3ccccc23)cc1` are 11.8%, 43.6% (active), 0.54% and 54.9% (active).
On the same counts, the results for `O=C(NCc1ccccc1)c1csc(-c2cccnc2)n1` are 54.8% (active), 30.8% (active), 42.7% and 37% (active).
For `Cc1oc2c(Cl)c(Cl)c(O)c(CN(C)C)c2c1C(=O)c1ccc(Cl)cc1`, the inhibition in assay [1] is 44.1% (active); in assay [2], 26.1%; in assay [3] it was 44.2%; in assay [4] it was 33.1% (active).
On the same counts, the results for `COc1ccc(Cl)cc1Nc1nc(-c2sc(NC(=O)C(C)(C)C)nc2C)cs1` are 15.2%, 35.9% (active), 14.5% and 39.8% (active).
On the same counts, the results for `Cn1c(=N)n(CC(=O)c2ccc(Cl)c(Cl)c2)c2ccccc21` are -33.3%, -30.2%, -189% and -61.4%.
On the same counts, the results for `Cc1cc(C)c2nc3nc(C)c(C)cc3c(N)c2c1` are 13.7%, 49.7% (active), 5.02% and 48% (active).
As to `O=C(Nc1scc(-c2ccc(Br)cc2)c1C(=O)O)c1ccccc1F`, the inhibition in assay [1] was 10.7%; in assay [2] it was 15.8%; in assay [3], -17.2%; in assay [4] it was 10.7%.
Regarding `CC(C)(C)S(=O)N1Cc2cc(C(=O)NCC(F)(F)F)nc(-c3cccc(-c4cccc(F)c4)c3)c2[C@@H]1CCO` (stereo not given in full), the inhibition in assay [1] was 10.3%; in assay [2], 2.05%; in assay [3], -14.2%; in assay [4], -2.6%.
On the same counts, the results for `Cc1ccc(NC(=O)c2cc3ccccc3oc2=O)cc1S(=O)(=O)N(C)C` are 82.9% (active), 78.5% (active), 67% (active) and 63.7% (active).
On the same counts, the results for `O=C(Nc1cccc(S(=O)(=O)Nc2ccccc2Cl)c1)c1ccc(Cl)nc1` are -1.42%, 27.7%, 5.83% and 32.2% (active).
